# Assay results: PubChem BioAssay AID488969 (Vanderbilt High Throughput Screening Facility, 2010)
# Whole data set: some 110,000 compounds, median “z-score” near -0.1, cut for the highest 2% near 2. The entries come from a sample that favours the highest values as a whole. The source made the active and inactive calls.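 Rule for the calls: active = z-score in the third read window above 3 or below -3; inactive = the rest.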
# Target: Metabotropic glutamate receptor 8 (Rattus norvegicus) (UniProt P70579)
# Assay: rat mGluR8 modulators via GIRK flux, primary screen, cell-based, thallium flux, HTS (AID 488969)
# Details: HEK293 rat mGluR8, GIRK (G protein-gated inwardly rectifying potassium channel) thallium flux, FluoZin2; at 10 µM; stronger effect = higher value; submaximal glutamate (EC20) added with thallium
# Sequence of Metabotropic glutamate receptor 8 (Rattus norvegicus) (P70579 whole entry, looked up): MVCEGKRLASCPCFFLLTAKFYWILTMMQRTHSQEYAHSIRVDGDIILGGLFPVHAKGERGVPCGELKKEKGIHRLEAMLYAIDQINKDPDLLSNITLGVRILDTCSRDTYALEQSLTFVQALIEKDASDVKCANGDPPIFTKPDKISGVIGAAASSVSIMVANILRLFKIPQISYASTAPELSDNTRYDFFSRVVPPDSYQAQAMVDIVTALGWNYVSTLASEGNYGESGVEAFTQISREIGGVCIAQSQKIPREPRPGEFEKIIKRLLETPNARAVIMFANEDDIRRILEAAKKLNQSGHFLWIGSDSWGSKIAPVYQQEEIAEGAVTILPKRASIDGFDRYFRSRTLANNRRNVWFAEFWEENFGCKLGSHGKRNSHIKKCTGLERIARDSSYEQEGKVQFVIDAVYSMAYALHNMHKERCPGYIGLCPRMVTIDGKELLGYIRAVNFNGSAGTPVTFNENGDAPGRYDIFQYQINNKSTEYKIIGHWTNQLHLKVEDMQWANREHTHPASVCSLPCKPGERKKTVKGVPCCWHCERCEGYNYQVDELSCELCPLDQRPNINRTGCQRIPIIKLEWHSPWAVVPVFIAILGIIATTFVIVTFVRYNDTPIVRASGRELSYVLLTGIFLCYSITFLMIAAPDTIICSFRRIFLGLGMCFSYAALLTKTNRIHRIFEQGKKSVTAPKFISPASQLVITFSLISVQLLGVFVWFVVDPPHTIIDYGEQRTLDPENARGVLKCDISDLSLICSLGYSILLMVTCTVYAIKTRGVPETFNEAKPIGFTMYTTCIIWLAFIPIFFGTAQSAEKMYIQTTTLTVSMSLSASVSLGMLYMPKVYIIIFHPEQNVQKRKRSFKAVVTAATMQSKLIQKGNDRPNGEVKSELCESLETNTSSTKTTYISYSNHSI
row,Compound,z-score
1,Cn1c(C(=O)NCc2ccccn2)cc2c(=O)n(C)c3ccccc3c21,0.138
2,O=C(NS(=O)(=O)c1ccccc1)c1ccccc1O,0.0922
3,COc1ccc(/C=N\NC(=S)SCN2C(=O)C3CCC(C)(C2=O)C3(C)C)cc1 (stereo not drawn),9.12 (active)
4,O=C(Nc1ccccc1)C(Cc1cccs1)c1nn[nH]n1 (stereo not drawn),0.0119
5,CCOc1cc(C2NN=C(c3ccccc3)S2)ccc1OCc1ccc(F)cc1 (stereo not drawn),0.745
6,O=C(Nc1nc(=S)ss1)c1c(F)cccc1F,-0.588
7,CCCNC(=O)COC(=O)c1cc(SC)ccc1Cl,0.561
8,O=C1CCc2cc(S(=O)(=O)NC(C(=O)NCc3cccnc3)c3ccccc3)ccc2N1 (stereo not drawn),-0.174
9,COc1ccc(C(=O)N/N=C/c2ccc3cccc(OCc4ccccc4)c3n2)cc1,3.81 (active)
10,CC1=C(C)C(c2ccccc2)NC(=S)N1 (stereo not drawn),3.39 (active)
11,CCCNC(=S)Nc1ccc(Oc2ccccc2)cc1,0.463
12,O=C(CSc1nnnn1-c1cccc2c1CCCC2)NC1CCCC1,5.15 (active)
13,Cn1c(=O)c2[nH]c(-c3cccnc3)nc2n(C)c1=O,0.366
14,C=CCNC(=O)CC(C)C(CCCCC)C(=O)O (stereo not drawn),-0.15
15,O=C(Nc1nnc(-c2ccccn2)o1)c1ccc(Br)cc1,2.32
16,CCOCCCn1c(=N)c(C(N)=S)cc2c(=O)n3cccc(C)c3nc21,2
17,CCOc1cc2[nH]c(=S)n(CCN3CCCCC3CC)c(=O)c2cc1OCC (stereo not drawn),1.73
18,Cc1occc1C(=O)Nc1ccccc1NC(=O)c1ccoc1C,0.13
19,CCOC(=O)c1[nH]c(C)c(C(=O)N(C)Cc2ccccc2)c1C,0.89
20,CCC(=O)Nc1cccc(NC(=S)NC(=O)c2ccccc2)c1,-0.455
21,COc1ccc(N2C(=O)C3C4C=CC(CC4)C3C2=O)c([N+](=O)[O-])c1 (stereo not drawn),-0.215
22,Cc1cccc(C(=O)NC(=S)NNC(=O)c2ccc(Cl)cc2)c1,6.22 (active)
23,COc1cc(C)nc(N(Cc2ccccc2)S(=O)(=O)c2ccccc2)n1,2.43
24,Cc1c(Br)c([N+](=O)[O-])nn1C(C)C(=O)NCc1cccs1 (stereo not drawn),-0.152
25,CC(=O)Nc1ccc(Sc2ncccc2C(=O)Nc2cc(Cl)cc(Cl)c2)cn1,0.0331
26,CC1CCN(S(=O)(=O)c2ccc(NC(=O)CN3CCN(C)CC3)cc2)CC1,0.193

row,Compound,z-score
1,CN(C)CCCOC(=O)c1ccccc1Cl,0.35
2,c1ccc(-c2oc3ncnc(NCCN4CCOCC4)c3c2-c2ccccc2)cc1,-0.115
3,CCOC(=O)C=Nc1c(N)n(C)c(=O)n(C)c1=O,2.44
4,O=C(c1ccccc1)n1nc(-c2ccccc2)nc1NCc1ccco1,0.149
5,O=C(COc1ccc(CO)cc1Cl)Nc1ccc(F)cc1,0.647
6,Cc1ccsc1/C=N/n1c(C2CCCCC2)n[nH]c1=S,0.383
7,CC(NC(=O)c1ccc(F)cc1)c1nc2ccccc2n1Cc1ccccc1F (stereo not drawn),-0.254
8,O=C(Nc1ccc(Br)cc1F)c1ccc2c(c1)N(Cc1ccccc1)C(=O)CS2=O (stereo not drawn),1.3
9,CC12CCC(C(=O)N(NC(=O)c3ccccc3Cl)C1=O)C2(C)C (stereo not drawn),0.00342
10,ClCc1nnc(-c2ccccc2)o1,-0.143
11,C=C(C)[C@H]1CC=C(C)/C(=N/NC(=O)CNc2ccccc2OC)C1,0.284
12,Cc1ccc(OCc2nnc(SCC(=O)N3CCc4ccccc43)n2C)cc1,-0.358
13,O=C(COc1ccccc1)Nc1nnc(-c2ccccc2)o1,-0.421
14,COC(=O)CCc1c(C)c(C#N)c2nc3ccccc3n2c1N1CCCC1,-0.478
15,CCCn1nnc(NC(=O)c2ccc(F)cc2)n1,-0.08
16,Cc1cccc(NC(=S)NCCc2c[nH]c3ccccc23)c1,0.201
17,CCC(CC)c1nnc(NC(=O)c2ccc3ccccc3n2)s1,11.4 (active)
18,COc1ccc(OC)c(CN(CCCN2CCOCC2)S(=O)(=O)c2ccc(NC(C)=O)cc2)c1,-0.129
19,Cn1c(NC(=O)c2ccco2)cc(=O)n(C)c1=O,-0.188
20,CCCn1nnc(NC(=O)c2ccc(Cl)cc2Cl)n1,-0.0896
21,CCCN(CCC)S(=O)(=O)c1ccc(C(=O)Nc2nc(-c3ccccc3)c(C(=O)OCC)s2)cc1,-0.243
22,CC1=C(C(=O)OCC2CCCO2)C(c2ccc(C)o2)C2=C(CC(c3ccc(F)cc3)CC2=O)N1 (stereo not drawn),-3.31 (active)
23,C/C=C(\C)c1nnc(NC(=O)c2ccco2)s1,-0.358
24,Cn1cccc1Cc1nnc(SCC(=O)N2CCN(c3ccccc3)CC2)n1-c1ccc(F)cc1,-0.223
25,O=C(NC(=S)Nc1cc(C(F)(F)F)ccc1Cl)c1ccccc1,1.04
26,O=C(NC(=S)Nc1ccc(Cl)cn1)C(c1ccccc1)c1ccccc1,0.284

row,Compound,z-score
1,Cc1nc(NC(=O)c2ccc(Cl)cc2)sc1-c1csc(Nc2cccc(F)c2)n1,-0.184
2,CCN1CCN(C(=O)C2CCN(C(=O)c3cc4sccc4n3CC)CC2)CC1,2.56
3,O=C1CN=C(Nc2ccc(Cl)cc2)N1c1ccccc1,-0.0445
4,CCOC(=O)Cc1csc(NC(=S)NC(=O)c2ccc([N+](=O)[O-])cc2)n1,1.72
5,O=C(Nc1nnc(C2CC2)o1)c1ccc(S(=O)(=O)N2CCCc3ccccc32)cc1,1.85
6,C/C(=N\NC(=O)OC(C)(C)C)c1cccc([N+](=O)[O-])c1,-0.272
7,O=C(NCc1cccs1)c1ccccc1C(=O)NCc1cccs1,-0.214
8,O=C(Nc1ccc(Cc2ccncc2)cc1)C1CCC(N2C(=O)C3C4C=CC(C5CC45)C3C2=O)CC1 (stereo not drawn),-0.424
9,O=C(COc1ccccc1)N1CCN(S(=O)(=O)Cc2ccccc2)CC1,0.0406
10,Cc1ccc(C(O)CN2C3=NCCCN3c3ccccc32)cc1 (stereo not drawn),1.16
11,N#Cc1cnc(SCC(=O)c2ccccc2)nc1N,0.0176
12,Cc1ccc(OCCCSc2ncccn2)cc1C,-0.106
13,CCCCCCOC(=O)C(C#N)c1nc2ccccc2nc1N1CCCCC1 (stereo not drawn),-0.00593
14,Cc1cc(NC(=O)c2ccoc2C)no1,-0.105
15,Cc1cc(N2CCC(C(=O)NC3CC3)CC2)nc(-c2ccccc2)n1,1.41
16,O=C(Nc1ccccc1C(=O)NCc1ccccc1)c1ccccc1,-0.543
17,O=c1c2cc(Cl)ccc2[nH]c(=S)n1Cc1ccco1,16.1 (active)
18,O=C(COC(=O)Cc1c(Cl)cccc1Cl)NCCC1=CCCCC1,-0.34
19,COc1ccc(NC(=O)c2nc[nH]c2C(=O)Nc2ccccc2C)cc1,0.48
20,CN1C(=O)c2ccccc2N(C)C1c1cccs1 (stereo not drawn),-1.51
21,O=S(=O)(/N=C(/Nc1ccc(F)c(F)c1F)c1ccccc1)c1ccccc1,-0.125
22,NC1=NC(=O)/C(=C/c2cccs2)S1,-0.848
23,O=C(NC(=S)Nc1ccccc1N1CCCC1)c1ccccc1[N+](=O)[O-],7.29 (active)
24,FC(F)(F)Oc1ccc(NC(=S)NCc2ccccc2)cc1,3.23 (active)
25,CCCCn1c(SCC(=O)Nc2cc(C)on2)nc2ccccc2c1=O,-1.45
26,Cc1ccc(C(=O)NN(C)c2nc3ccccc3nc2C(F)(F)F)cc1,0.198
